ChEMBL document CHEMBL3988442, “University of Dundee, Small-Polar-MMV Screening Library” (2021)
For some of these results: Results with a measured potency or affinity are listed apart.

Experiments:
Set-up in all cases: scale not given: direction of the effect not stated beside the values
[1] = molecular target: Protein translocase subunit SecA (Escherichia coli (strain K12)) (UniProt P10408); assay: Assay to Identify E. coli SecA ATPase Inhibitors; type: functional; conditions: 30 µM
[2] = molecular target: T1, Ubiquitin-activating enzyme e1, putative (Leishmania donovani (strain BPK282A1)) (UniProt E9BSI1); assay: Leishmania donovani Ubiquitin Activating Enzyme (LdE1); type: functional; conditions: 30 µM
T1 sequence (whole entry): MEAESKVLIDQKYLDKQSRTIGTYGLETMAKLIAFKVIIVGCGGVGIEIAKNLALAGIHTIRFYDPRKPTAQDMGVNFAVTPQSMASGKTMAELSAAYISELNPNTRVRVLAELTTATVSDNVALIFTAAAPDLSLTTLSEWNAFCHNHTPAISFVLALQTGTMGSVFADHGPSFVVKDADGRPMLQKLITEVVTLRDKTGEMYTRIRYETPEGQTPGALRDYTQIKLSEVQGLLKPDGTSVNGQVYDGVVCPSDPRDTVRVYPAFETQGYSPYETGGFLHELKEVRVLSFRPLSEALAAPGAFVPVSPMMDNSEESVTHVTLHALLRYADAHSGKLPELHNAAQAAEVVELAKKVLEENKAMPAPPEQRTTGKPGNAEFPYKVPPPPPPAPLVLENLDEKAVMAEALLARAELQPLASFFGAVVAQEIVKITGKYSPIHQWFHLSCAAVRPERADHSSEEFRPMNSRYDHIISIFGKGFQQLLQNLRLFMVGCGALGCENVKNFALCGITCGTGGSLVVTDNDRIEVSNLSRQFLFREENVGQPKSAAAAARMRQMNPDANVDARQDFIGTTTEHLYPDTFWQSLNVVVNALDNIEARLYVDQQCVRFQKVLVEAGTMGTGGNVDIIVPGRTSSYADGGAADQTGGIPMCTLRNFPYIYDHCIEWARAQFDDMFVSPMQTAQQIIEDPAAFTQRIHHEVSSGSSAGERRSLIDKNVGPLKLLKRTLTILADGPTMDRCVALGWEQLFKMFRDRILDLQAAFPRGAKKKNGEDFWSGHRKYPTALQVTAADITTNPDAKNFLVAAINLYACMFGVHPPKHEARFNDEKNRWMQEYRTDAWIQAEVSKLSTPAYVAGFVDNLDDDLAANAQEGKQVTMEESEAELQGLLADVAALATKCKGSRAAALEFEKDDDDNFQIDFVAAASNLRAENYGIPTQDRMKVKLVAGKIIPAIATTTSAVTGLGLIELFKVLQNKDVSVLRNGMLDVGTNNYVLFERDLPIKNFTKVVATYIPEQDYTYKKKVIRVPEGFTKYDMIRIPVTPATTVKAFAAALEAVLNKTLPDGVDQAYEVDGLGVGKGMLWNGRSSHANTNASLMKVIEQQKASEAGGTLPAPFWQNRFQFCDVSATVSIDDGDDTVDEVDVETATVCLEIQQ

[3] = molecular target: Sialic acid-binding Ig-like lectin 9 (Homo sapiens) (UniProt Q9Y336); assay: Hs-Siglec9 ALPHAscreen SOP 20170721; conditions: 10 µM
Trypanosoma cruzi = assay: Trypanosoma cruzi phosphomannomutase and mannose-1-phosphate guanylyltransferase assay; type: functional; conditions: 10 µM
[4] = molecular target: T2, Arginase-2, mitochondrial (Homo sapiens) (UniProt P78540); assay: in vitro enzyme assay to detect the production of urea directly proportional to the activity of Arginase II; type: functional; conditions: 33.3 µM; further: in the data most compounds retested in dose-response had high values
T2 sequence (whole entry): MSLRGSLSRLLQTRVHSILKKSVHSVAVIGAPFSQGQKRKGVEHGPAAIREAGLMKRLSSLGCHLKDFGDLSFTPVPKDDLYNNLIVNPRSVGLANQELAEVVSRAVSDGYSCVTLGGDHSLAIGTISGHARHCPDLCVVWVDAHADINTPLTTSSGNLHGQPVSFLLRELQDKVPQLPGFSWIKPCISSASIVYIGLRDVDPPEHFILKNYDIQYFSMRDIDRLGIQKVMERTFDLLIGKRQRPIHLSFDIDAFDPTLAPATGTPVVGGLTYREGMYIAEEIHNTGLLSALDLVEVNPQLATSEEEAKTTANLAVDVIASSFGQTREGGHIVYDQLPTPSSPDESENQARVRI

[5] = molecular target: T3, Proteasome subunit beta (Trypanosoma cruzi) (UniProt O96673); assay: Trypanosoma cruzi proteasome chymotrypsin-like activity (TcProtChymo) assay.; further: in the data most compounds retested in dose-response had high values; type: functional; conditions: 9.37 µM
T3 sequence (whole entry): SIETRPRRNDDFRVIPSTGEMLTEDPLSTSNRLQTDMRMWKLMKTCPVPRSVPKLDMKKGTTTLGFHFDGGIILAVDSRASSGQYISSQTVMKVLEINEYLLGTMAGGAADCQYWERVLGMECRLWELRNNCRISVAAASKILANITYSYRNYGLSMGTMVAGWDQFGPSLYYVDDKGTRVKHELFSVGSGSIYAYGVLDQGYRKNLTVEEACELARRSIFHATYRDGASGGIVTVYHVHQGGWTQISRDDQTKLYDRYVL

Homo sapiens = organism: Homo sapiens; assay: To identify inhibition of the IFN signalling (Jak-Stat) pathway via expression of an eGFP reporter gene under the control of an IFN-stimulated response element (ISRE) containing MxA promoter.; type: functional; conditions: 30 µM
[6] = molecular target: T4, Tyrosyl-tRNA synthetase, putative (Trypanosoma cruzi (strain CL Brener)) (UniProt Q4DSP6); assay: Trypanosoma cruzi tyrosyl tRNA synthetase (TcYRS) _High Tyrosine SOP; type: functional; conditions: 30 µM; further: in the data most compounds retested in dose-response had high values
T4 sequence (whole entry): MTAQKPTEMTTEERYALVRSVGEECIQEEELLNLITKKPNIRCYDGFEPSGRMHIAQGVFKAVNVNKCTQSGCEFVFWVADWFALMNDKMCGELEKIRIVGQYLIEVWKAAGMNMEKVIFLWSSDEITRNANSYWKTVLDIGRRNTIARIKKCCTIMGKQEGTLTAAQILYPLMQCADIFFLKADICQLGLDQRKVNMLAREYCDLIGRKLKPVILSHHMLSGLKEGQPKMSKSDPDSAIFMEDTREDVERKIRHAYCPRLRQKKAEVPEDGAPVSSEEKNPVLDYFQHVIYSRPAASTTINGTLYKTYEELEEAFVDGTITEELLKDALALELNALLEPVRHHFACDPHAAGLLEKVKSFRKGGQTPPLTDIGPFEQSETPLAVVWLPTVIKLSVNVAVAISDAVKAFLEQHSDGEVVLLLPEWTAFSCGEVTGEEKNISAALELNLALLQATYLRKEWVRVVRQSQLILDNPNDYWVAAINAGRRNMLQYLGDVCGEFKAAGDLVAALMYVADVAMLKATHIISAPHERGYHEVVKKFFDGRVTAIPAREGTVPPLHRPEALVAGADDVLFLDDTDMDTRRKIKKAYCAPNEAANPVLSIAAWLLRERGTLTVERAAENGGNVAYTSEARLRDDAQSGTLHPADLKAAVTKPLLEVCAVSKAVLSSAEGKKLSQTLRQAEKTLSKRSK

[7] = molecular target: T4, Tyrosyl-tRNA synthetase, putative (Trypanosoma cruzi (strain CL Brener)); assay: Trypanosoma cruzi tyrosyl tRNA synthetase (TcYRS) SOP; type: functional; conditions: 30 µM
[8] = molecular target: Chromo domain-containing protein 1 (Saccharomyces cerevisiae (strain ATCC 204508 / S288c) (Baker's yeast)) (UniProt P32657); assay: ScCHD-1 Enzyme Inhibition Assay; type: functional; conditions: 30 µM; further: in the data most compounds retested in dose-response had high values
Chromo domain-containing protein 1 (Saccharomyces cerevisiae (strain ATCC 204508 / S288c) (Baker's yeast)), sequence (P32657 whole entry, the tested form may be a part): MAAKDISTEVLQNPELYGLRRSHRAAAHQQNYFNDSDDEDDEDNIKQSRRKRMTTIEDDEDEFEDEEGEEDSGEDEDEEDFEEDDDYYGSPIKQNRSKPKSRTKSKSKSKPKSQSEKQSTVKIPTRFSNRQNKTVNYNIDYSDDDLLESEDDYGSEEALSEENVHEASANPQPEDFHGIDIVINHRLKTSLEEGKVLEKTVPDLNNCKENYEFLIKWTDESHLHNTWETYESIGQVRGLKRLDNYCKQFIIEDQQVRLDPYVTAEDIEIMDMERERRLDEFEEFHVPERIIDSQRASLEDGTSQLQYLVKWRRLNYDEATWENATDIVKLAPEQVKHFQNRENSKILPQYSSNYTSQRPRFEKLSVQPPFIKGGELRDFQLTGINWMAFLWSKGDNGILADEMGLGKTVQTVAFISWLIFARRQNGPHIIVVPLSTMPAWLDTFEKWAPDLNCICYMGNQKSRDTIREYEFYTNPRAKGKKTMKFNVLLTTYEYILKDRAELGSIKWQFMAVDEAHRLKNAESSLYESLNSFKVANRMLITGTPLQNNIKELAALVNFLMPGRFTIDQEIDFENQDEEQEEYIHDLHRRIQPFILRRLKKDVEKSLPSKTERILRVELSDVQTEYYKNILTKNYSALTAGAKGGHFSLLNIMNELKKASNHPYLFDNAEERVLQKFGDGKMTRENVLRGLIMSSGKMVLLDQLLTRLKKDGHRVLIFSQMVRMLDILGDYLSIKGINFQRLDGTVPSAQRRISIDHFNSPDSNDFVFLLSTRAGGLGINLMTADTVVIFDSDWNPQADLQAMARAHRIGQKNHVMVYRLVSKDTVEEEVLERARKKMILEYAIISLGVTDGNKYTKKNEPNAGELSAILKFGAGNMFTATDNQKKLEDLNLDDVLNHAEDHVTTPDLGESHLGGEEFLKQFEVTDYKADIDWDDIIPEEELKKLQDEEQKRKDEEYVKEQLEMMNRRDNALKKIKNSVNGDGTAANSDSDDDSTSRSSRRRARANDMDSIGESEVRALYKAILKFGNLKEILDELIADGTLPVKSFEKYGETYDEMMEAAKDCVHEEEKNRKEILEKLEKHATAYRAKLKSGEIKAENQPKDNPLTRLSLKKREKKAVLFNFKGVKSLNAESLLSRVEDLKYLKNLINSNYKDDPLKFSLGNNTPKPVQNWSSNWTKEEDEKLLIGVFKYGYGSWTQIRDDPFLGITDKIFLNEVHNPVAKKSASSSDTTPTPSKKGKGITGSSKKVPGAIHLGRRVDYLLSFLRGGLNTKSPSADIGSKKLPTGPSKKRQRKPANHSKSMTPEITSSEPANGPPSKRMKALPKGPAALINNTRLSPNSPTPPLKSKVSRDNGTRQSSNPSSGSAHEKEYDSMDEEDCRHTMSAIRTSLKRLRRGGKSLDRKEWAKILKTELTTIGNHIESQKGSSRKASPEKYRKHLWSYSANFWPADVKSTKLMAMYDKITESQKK

Protein translocase subunit SecA (Escherichia coli (strain K12)), sequence (P10408 whole entry): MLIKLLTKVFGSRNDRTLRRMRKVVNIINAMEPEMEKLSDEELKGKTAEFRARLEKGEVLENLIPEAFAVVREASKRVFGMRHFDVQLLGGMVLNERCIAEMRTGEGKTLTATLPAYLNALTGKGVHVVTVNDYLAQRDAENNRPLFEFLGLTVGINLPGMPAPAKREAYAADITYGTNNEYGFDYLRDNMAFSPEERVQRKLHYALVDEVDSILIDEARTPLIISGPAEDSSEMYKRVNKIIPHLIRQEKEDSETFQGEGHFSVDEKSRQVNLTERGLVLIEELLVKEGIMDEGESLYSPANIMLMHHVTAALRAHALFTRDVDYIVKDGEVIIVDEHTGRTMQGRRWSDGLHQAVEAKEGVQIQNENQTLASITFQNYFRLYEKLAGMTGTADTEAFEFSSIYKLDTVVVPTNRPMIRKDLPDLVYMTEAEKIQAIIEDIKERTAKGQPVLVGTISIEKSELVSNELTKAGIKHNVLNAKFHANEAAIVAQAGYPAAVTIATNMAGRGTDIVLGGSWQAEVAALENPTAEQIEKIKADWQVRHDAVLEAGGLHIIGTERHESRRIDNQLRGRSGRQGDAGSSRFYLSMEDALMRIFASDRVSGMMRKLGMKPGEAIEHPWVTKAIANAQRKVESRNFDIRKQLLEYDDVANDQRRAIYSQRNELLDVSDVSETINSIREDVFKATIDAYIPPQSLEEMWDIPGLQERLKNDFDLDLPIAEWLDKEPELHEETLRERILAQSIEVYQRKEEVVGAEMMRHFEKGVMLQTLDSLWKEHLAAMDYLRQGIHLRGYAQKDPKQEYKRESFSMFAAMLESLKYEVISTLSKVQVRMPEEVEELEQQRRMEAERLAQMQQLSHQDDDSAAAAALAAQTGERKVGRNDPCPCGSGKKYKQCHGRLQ
Sialic acid-binding Ig-like lectin 9 (Homo sapiens), sequence (Q9Y336 whole entry): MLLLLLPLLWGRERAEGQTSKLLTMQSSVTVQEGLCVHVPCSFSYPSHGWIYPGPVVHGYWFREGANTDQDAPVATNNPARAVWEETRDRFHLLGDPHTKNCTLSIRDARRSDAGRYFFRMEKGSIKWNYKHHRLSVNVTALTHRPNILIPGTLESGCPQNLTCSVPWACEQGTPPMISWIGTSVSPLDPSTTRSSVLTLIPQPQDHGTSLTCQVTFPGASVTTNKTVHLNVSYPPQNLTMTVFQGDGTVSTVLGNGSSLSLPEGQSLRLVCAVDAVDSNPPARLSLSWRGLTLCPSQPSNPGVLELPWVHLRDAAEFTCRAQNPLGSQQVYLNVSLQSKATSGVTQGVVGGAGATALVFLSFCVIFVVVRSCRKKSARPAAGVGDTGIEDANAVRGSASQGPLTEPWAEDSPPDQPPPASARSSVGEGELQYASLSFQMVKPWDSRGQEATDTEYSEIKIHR

Compound | Percent Effect [1] [%] | Percent Effect [2] [%] | Percent Effect [3] [%] | Percent Effect (Trypanosoma cruzi) [%] | Percent Effect [4] [%] | Percent Effect [5] [%] | Percent Effect (Homo sapiens) [%] | Percent Effect [6] [%] | Percent Effect [7] [%] | Percent Effect [8] [%]
COCCC(=O)N1CCCC2(CCC(=O)N2CCOC)CC1 (stereo not given) | -2.63 | 11.7 | -2.38 | -4.13 | 4.57 | -1.97 | 11.1 | 2.9 | 2.5 | -3.46
O=C(Cc1cn2ccsc2n1)N1CCCC(n2cncn2)C1 (stereo not given) | -3.72 | 12.8 | -3.95 | -4.22 | -5.74 | 13.9 | 31.1 | 4.31 | 13.2 | -5.26
CS(=O)(=O)N1CCC2(CC1)CC(CC(=O)N1CCCC1)c1ccccc12 (stereo not given) | -6.42 | 6.49 | 10.4 | -2.43 | -5.67 | 2.21 | -5.9 | 1.58 | -7.69 | 2.73
O=C(NCc1nn(-c2ccccc2)c2c1CCC2)N1CCSCC1 | -6.8 | -2.56 | -13.1 | 12.7 | -1.64 | 7.25 | 15.5 | 2.39 | 13.2 | -7.59
O=C(Nc1ccccc1)N1CCn2nnc(COc3cccnc3)c2C1 | -6.28 | 6.49 | -0.598 | -0.487 | 4.86 | 5.56 | -5.86 | 8.95 | 15.4 | 5.54
c1ccc(CN2CCc3nnc(CN4CCCCC4)n3CC2)nc1 | -8.66 | 1.3 | -4.58 | -3.41 | -4.86 | 18.1 | 0.921 | 0.526 | 2.56 | -0.472
c1cnnc(N2CCCC(NCc3cn4ccccc4n3)C2)c1 (stereo not given) | 4.38 | 23.4 | -9.09 | -10.8 | -1.43 | 26.5 | 17 | 8.82 | 11.8 | -10.5
